Bioassay records as filed in PubChem BioAssay.
Sampled rows, rich in hits. Any-hit rate of the full collection: about 2.1%.
S1P2 agonist – S1P2 receptor agonists, primary screen, cell-based | Sphingosine 1-phosphate receptor 2 (Homo sapiens), O95136 | 0.46% of 97,000 active | activation, % at 4.5 µM | S1P2-expressing cell line, agonist reporter read-out; in the data active = activation above about 16%;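 note: 0% = vehicle low control and 100% = maximal reference agonist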
Target sequence (O95136 whole entry, looked up): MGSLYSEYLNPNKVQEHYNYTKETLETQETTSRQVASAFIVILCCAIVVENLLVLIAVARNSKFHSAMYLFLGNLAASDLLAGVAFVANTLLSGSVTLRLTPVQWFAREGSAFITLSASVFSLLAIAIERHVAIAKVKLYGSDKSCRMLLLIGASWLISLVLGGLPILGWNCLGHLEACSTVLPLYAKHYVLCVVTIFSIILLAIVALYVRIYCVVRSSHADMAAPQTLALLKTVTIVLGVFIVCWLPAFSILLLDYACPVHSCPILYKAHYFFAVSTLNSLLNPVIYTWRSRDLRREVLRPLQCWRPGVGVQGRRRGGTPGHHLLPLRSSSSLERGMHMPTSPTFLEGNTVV
GALR2 ag – GALR2 receptor agonists, primary screen, cell-based; 0.48% of 140,000 active; GALR2-expressing cells, agonist activation read-out; activation, % (test concentration not listed); in the data active = activation above about 5%, passing the limit was not always enough;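 note: 0% = vehicle buffer wells and 100% = reference agonist at full effect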
S1P2 blocker – human S1P2 receptor antagonists, primary screen, cell-based. Sphingosine 1-phosphate receptor 2 (Homo sapiens), O95136. 0.21% of 97,000 active. inhibition, % at 5 µM. cell-based S1P2 antagonist assay, inhibition at 5 uM. AID 736, 2007; in the data active = inhibition above about 45%;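 note: CRE beta-lactamase reporter cells expressing human S1P2 stimulated with S1P; 0% = agonist at EC80 alone and 100% = agonist plus reference antagonist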
GALR2 blocker – GALR2 antagonists in receptor-expressing cells, primary screen. antagonist mode. inhibition, % at 4 µM. 0.39% of 140,000 active. AID 828, 2007;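 note: cells stimulated with galanin 1-16 at roughly its EC80; 0% = agonist challenge control and 100% = basal control without agonist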
hDAT+cocaine – changed hDAT dopamine uptake under cocaine IC80, either direction, primary screen, cocaine antagonist project, cell-based, LLC-PK1 hDAT, [14C]-dopamine uptake, MLSMR | Sodium-dependent dopamine transporter (Homo sapiens), Q01959 | LLC-PK1 hDAT cells, [14C]-dopamine uptake with cocaine IC80; actives deviate in either direction | B-score at 10 µM | 1.3% of 110,000 active;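 active = Z score or B-score, a plate-position-corrected score, falls beyond the plate's 99.7% confidence bounds, in either direction; inactive = both scores lie inside the 99.7% bounds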;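 note: scored against the spread of the other compound wells on the same plate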
GALR2 ant conf – GALR2 antagonists, retest of hits, confirmation, cell-based. shares compounds with GALR2 blocker. GALR2-expressing cells, antagonist mode, inhibition. inhibition, % at 4 µM. 60% of 480 active. AID 866, 2007;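 note: cells stimulated with galanin at about its EC80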
BLA inh counter – inhibitors of NFAT-driven beta-lactamase reporter, confirmation, counter-screen for GALR2 antagonist project, CHO NFAT-bla cells, FRET readout; shares compounds with GALR2 blocker; 36% of 480 active; inhibition, % at 4.2 µM; thapsigargin-stimulated;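 active = inhibition above the mean inhibition across tested compounds plus 3 SD, cut at about 27% in these data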;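 note: 0% = 500 nM thapsigargin stimulated wells and 100% = unstimulated BSA only wells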
* hit, by the source's call; . = not tested or not shown. Cut-off read from the data, not from the text of the source, unless noted: active = inhibition above about 27%; inactive = the rest.

SMILES | S1P2 agonist | GALR2 ag | S1P2 blocker | GALR2 blocker | hDAT+cocaine | GALR2 ant conf | BLA inh counter
CCC(C)(C)NC(=O)CN(C(=O)CCC(=O)Nc1ccccn1)c1ccc(F)c(Cl)c1 | -2.5 | -2.9 | -5.8 | 13.8 | -0.0282 | . | .
CC(NC(=O)OC(C)(C)C)C(=O)Oc1cc2oc(=O)cc(-c3ccccc3)c2cc1Cl (configuration not stated) | -8.3 | 1.5 | 46.3 | 31.7* | -0.349 | 29.4* | 39.7*
O=c1c2[nH]c3ccccc3c2ncn1CCC1=CCCCC1 | 1.1 | 0.2 | -13.5 | 11.2 | -1.09 | . | .
Cc1ccc(NC(=O)CN2C(=O)NC3(CCc4ccccc43)C2=O)cc1Cl (configuration not stated) | -5.7 | -3.7 | 16.4 | 28.4* | -1.21 | 3.6 | -0.9
Cc1cc(C)n2nc3ccccc3c2n1 | -11.1 | -3.3 | -22.4 | 1.3 | -0.5 | . | .
CCC(NC(=O)Nc1nnc(C(F)(F)F)s1)(C(F)(F)F)C(F)(F)F | -4.9 | 4.3 | 74.8* | 58.9* | -3.34* | 39.4* | 16.2
Cc1cccc(CSCCNC(=O)c2ccc(CN3CCOCC3)cc2)c1 | . | -0.2 | . | -7.6 | . | . | .
Cc1ccc2nc(/C(C#N)=C\c3ccc(N4CCOCC4)o3)[nH]c2c1 | 0.0 | -0.4 | -26.8 | 28.6* | -0.724 | 23.1 | 6.3
NC(=O)C1CCN(C2=C(Cl)C(=O)c3ccccc3C2=O)CC1 | -6.8 | 0.1 | 45.1 | 34.2* | -0.465 | 49.8* | 36.5*
CCOC(=O)c1snc(C(=O)NC2CCCCC2)c1N | . | -1.4 | . | 17.2 | -0.0411 | . | .
CCCCOc1ccc(Br)cc1CSC(=N)N | . | -0.2 | . | 36.3* | . | 36.7* | 65.6*
CCOc1ccc2c(c1)C(C)=CC(C)(C)N2C(=O)Nc1ccccc1 | 0.7 | -1.4 | 5.0 | 28.7* | -0.79 | 7.8 | 4.8
COc1cc(N2CCCC2)c(OC)cc1/C=C(/C#N)c1ccc(Br)cc1 | 0.0 | -3.2 | 23.1 | 63.0* | -0.819 | 10.6 | 16.6
CC(=O)N1CCc2cc(S(=O)(=O)NC(Cc3ccccc3)C(=O)Nc3cc(C)ccn3)ccc21 (configuration not stated) | -7.0 | -2.1 | -2.5 | 28.6* | -0.0606 | 3.1 | 3.0
Cc1nnc(SCC(=O)Nc2cccc(S(=O)(=O)N(C)c3ccccc3)c2)s1 | . | -0.5 | . | 32.0* | . | 35.1* | 8.8
CC(C)(C)C(=O)Nc1cccc(-c2nnc(-c3cccc(NC(=O)C(C)(C)C)c3)o2)c1 | -4.9 | -1.9 | 12.7 | 15.4 | 0.558 | . | .
CC(/C=N/n1c(-c2ccc(Cl)cc2)n[nH]c1=S)=C\c1ccco1 | . | -0.1 | . | 7.8 | . | . | .
CCSc1nnc([C@H](Cc2ccccc2)NC(=O)OC(C)(C)C)o1 | -3.5 | 0.1 | -2.9 | -3.1 | 0.146 | . | .
CCCCNC(=O)COC(=O)c1c2c(nc3ccccc13)/C(=C/c1cccs1)CC2 | . | 8.0* | . | 27.3* | . | 41.4* | 50.9*
Cc1ccc(/C(C#N)=C\c2ccc(N3CCOCC3)o2)cc1 | -7.5 | -2.2 | 50.6* | 43.9* | 0.308 | 15.0 | 21.5
O=C(O)Cc1sc(N/N=C\c2ccccc2)nc1-c1ccccc1 | . | -1.0 | . | 29.0* | . | 11.4 | 0.6
Cn1c(CNc2ccc(Cl)cc2)nnc1SCc1ccccc1 | -3.7 | -1.6 | 0.7 | -11.0 | 0.281 | . | .
CC[C@]1(O)CC2CN(CCc3c([nH]c4ccccc34)[C@@](C(=O)OC)(c3cc4c(cc3OC)N(C)[C@H]3[C@@](O)(C(N)=O)[C@H](O)[C@]5(CC)C=CCN6CC[C@]43[C@@H]65)C2)C1 (some centres not stated) | . | . | . | . | -1.23 | . | .
COc1cccc(CN2C(=O)Nc3ccccc3C(=O)N2C(C)(C)C)c1 | 2.9 | 0.0 | -6.0 | -5.2 | 0.00496 | . | .
COCCCN(C(=O)c1ccco1)c1nc(-c2cc(OC)ccc2OC)cs1 | -1.9 | -0.8 | -2.8 | 84.6* | 0.015 | 4.8 | 11.7
Cc1nc2sccn2c1-c1csc(NCc2ccccc2)n1 | -7.0 | -1.8 | 40.7 | 27.2* | 1.09 | 23.7 | -1.3
Cc1c(C(=O)OCC(=O)c2c(N)n(CC(C)C)c(=O)n(C)c2=O)oc2ccccc12 | -4.6 | -2.9 | -7.3 | 11.0 | 0.773 | . | .
CCOC(=O)C(=Cc1cc(=O)c(OC)co1)C(=O)OCC | . | -2.2 | . | 40.7* | . | 67.4* | 57.9*
CC(NC(=O)COC(=O)CCc1ccccc1)c1ccccc1 (configuration not stated) | . | -1.7 | . | 11.2 | . | . | .
